# In PubChem BioAssay (Tox21):
# Records with an inconclusive call do not appear. Unmarked numbers belong to inactive results. Active and inactive are the calls of the source. Calls follow the shape of the dose curve; as a rule, active = well fitted cell-killing curve with a large enough effect in the repeat runs; inconclusive = weak or mixed curves, or effect the other way; inactive = flat fitted curve, though single readings scatter.
# Test: qHTS assay to identify small molecule antagonists of the estrogen receptor alpha (ER-alpha) signaling pathway using the BG1 cell line in the presence of 0.1 nM 17-beta-estradiol - cell viability counter screen (AID 1259241); also: nearly all actives have a fitted effect of over 40% in size
# Conditions: VM7Luc4E2 (BG1) viability, CellTiter-Fluor protease, 22 h, 0.1 nM estradiol agonist added; series mostly up to 92.4 µM; activity change, negative = cytotoxicity: at the top concentration
# Text: National Center for Advancing Translational Sciences [NCATS]
# NIH Chemical Genomics Center [NCGC]
# U.S. Environmental Protection Agency [EPA]
# National Institutes of Environmental Health Sciences [NIEHS]
# National Toxicology Program [NTP]
# U.S. Food and Drug Administration [FDA]
# Estrogen receptor (ER), a member of the nuclear hormone receptor plays an important role in development, metabolic homeostasis and reproduction. Two subtypes of ER, ER-alpha and ER-beta, have similar expression patterns with some uniqueness in both types. Endocrine disrupting chemicals (EDCs) and their interactions with steroid hormone receptors like ER causes disruption of normal endocrine function. Therefore, it is important to understand the effect of environmental chemicals in ER signaling pathway. For identifying ER antagonists, VM7Luc4E2 cell line was used to screen against Tox21 compound libraries.
# VM7Luc4E2 cell line (provided by Denison MS, University of California) endogenously express full-length ER-alpha and is stably transfected with a plasmid containing four estrogen responsive elements (ERE) upstream of a luciferase reporter gene. The current screening for identification of ER-alpha inhibitors against Tox21 compound libraries used lower concentration (0.1 nM) of 17beta-Estradiol as a stimulator. The cytotoxicity of the Tox21 compound libraries against VM7Luc4E2 cell line was tested by measuring live-cell protease activity using CellTiter-Fluor assay in the same wells.
# Tox21 Assay Protocol Summary:
# VM7Luc4E2 cells were cultured in phenol red free assay medium containing 10% charcoal stripped FBS for 5 days prior to the assay. The cells were dispensed at 4,000 cells/well in 4 uL of assay medium into white wall/solid-bottom 1536-well plates (Corning Life Sciences, Corning, NY) using a Multidrop Combi (ThermoFisher Scientific, Waltham, MA) dispenser. After the assay plates were incubated at 37C and 5% CO2 for 24 hr, 23 nL of compounds dissolved in DMSO, positive controls or DMSO only was transferred to the assay plates by a Pintool station (Kalypsys, San Diego, CA). The transfer of compounds was followed by the addition of 1 uL of 0.1 nM (final concentration) agonist (17beta-Estradiol)/assay medium using a Flying Reagent Dispenser (FRD, Aurora Discovery, San Diego, CA). The plates were incubated at 37C and 5% CO2 for 22 hr. For cytotoxicity assay, 1 uL of CellTiter-Fluor reagent (Promega Corporation, Madison, WI) was added to each well using the FRD and after 30 min incubation at 37C and 5% CO2, The fluorescence intensity was measured using ViewLux plate reader (PerkinElmer, Shelton, CT).
# % is scaled to controls: 0 for no effect and ±100 for the full control effect; potency is read from the fitted curve at half-maximal effect.
Structure (SMILES),"activity change, negative = cytotoxicity",Potency
O=c1oc2ccccc2c(O)c1Cc1c(O)c2ccccc2oc1=O,-19.2% [at 42.5 µM],
CCCCCCCCCCCCCCCC[N+](C)(C)C,,inactive
O=C(CCl)Nc1ccccc1,,61.1 µM (active)
CN(CCCC(O)c1cccnc1)N=O (stereo not given),-0.108%,
Cc1c(Cl)c(=O)oc2cc(OP(=O)(OCCCl)OCCCl)ccc12,25.6% [at 42.5 µM],
BrCBr,14.2%,
Oc1ccccc1Br,11.2%,
CCOCCOC(C)=O,2.24%,
CN(C)[C@@H]1C(=O)C(C(N)=O)=C(O)[C@@]2(O)C(=O)C3=C(O)c4c(O)ccc(Cl)c4[C@@](C)(O)[C@H]3C[C@@H]12,-0.504%,
Cl/C=C\CCl,-0.283%,
CCCCCCCCCCCCBr,-7.14%,
CCCCCCCCCCCCCCC(Br)C(=O)O (stereo not given),5.72%,
O=C(O)c1cc[c]([Hg][Cl])cc1,-3.95%,
COP(=S)(OC)Oc1cc(Cl)c(Br)cc1Cl,-3.64%,
CCOP(=O)(NC(C)C)Oc1ccc(SC)c(C)c1 (stereo not given),-6.14%,
ClC1=C(Cl)C2(Cl)C3C(Cl)C=CC3C1(Cl)C2(Cl)Cl (stereo not given),,inactive
CCOP(=S)(OCC)SCS(=O)(=O)C(C)(C)C,-20.3%,
COc1ccc([N+](=O)[O-])cc1O,-1.45% [at 42.5 µM],
CCCCCCCCCBr,6.57%,
CCC(C)c1cc(C(C)(C)C)cc(-n2nc3ccccc3n2)c1O (stereo not given),-2.2% [at 42.5 µM],

Structure (SMILES),"activity change, negative = cytotoxicity",Potency
Cc1cc(N=Nc2ccccc2C)ccc1N,,24.3 µM (active)
Clc1ccc(-c2ccc(Cl)c(Cl)c2Cl)c(Cl)c1Cl,7.97%,
CCOC(=O)C1(c2ccccc2)CCN(CCC(C#N)(c2ccccc2)c2ccccc2)CC1,-3.36% [at 42.5 µM],
Oc1ccc(C2(c3ccc(O)cc3)CCCCC2)cc1,-11.2%,
ClC(Cl)=C(Cl)Cl,16.3%,
N#CCCO,6.84%,
Nc1ccc(Cl)cc1C(=O)c1ccccc1,-15.9%,
Cn1cc(C2=C(c3cn(C4CCN(Cc5ccccn5)CC4)c4ccccc34)C(=O)NC2=O)c2ccccc21,-14.4% [at 42.5 µM],
CCCCCCCCCCBr,2.77%,
Clc1ccc(Oc2ccccc2)cc1,1.06%,
Clc1ccc(COC(Cn2ccnc2)c2ccc(Cl)cc2Cl)cc1 (stereo not given),2.03% [at 42.5 µM],
CN(C)C(=S)[S-].CN(C)C(=S)[S-].[Cu+2],,1.67 µM (active)
N#CCCSCCC#N,20.9%,
O=c1ssc(Cl)c1Cl,-1.18%,
CC(C)CC(C)N (stereo not given),5.76%,
Oc1ccc(C(c2ccc(O)cc2)(C(F)(F)F)C(F)(F)F)cc1,,inactive
NC(=O)c1ccc(N)nc1,-0.85%,
ClC1=C(Cl)[C@]2(Cl)[C@@H]3[C@@H]4C[C@@H]([C@H]5O[C@@H]45)[C@@H]3[C@@]1(Cl)C2(Cl)Cl,-2.32%,
ClCCN1CCOCC1,1.07%,
CCCSP(=O)(OCC)SCCC,0.418%,
